Source: PubChem BioAssay AID1159580 (chemical genetic matrix, 2015)
The whole screen tested about 5,500 compounds, of which about 2,000 (36%) were called active. Inconclusive results (about 18%) are left out. Rule as the data show it: active = normalized growth mostly below about 0.91 (no sharp cut-off); inconclusive = no clear call, values can overlap the other calls; inactive = mostly above about 0.92. This is one part of the list.

Test: chemical genetic growth profiling, strain panel (AID 1159580);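 also: tested at 20 µM; growth read once vehicle control cultures reached saturation at 30 °C; 1 = growth at the plate median or of vehicle wells; lower values mean less growth of the strain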
Conditions: growth OD

Measured: normalized growth

COc1cc(/C=C/C(=O)O)cc(OC)c1OC
inactive: S. cerevisiae deletion strains, locus YJR043C, strain POL32, hits give low values 0.999 | S. cerevisiae deletion strains, locus YJR066W, strain TOR1, hits give low values 1.02 | S. cerevisiae deletion strains, locus YKL009W, strain mrt4, hits give low values 1.03 | S. cerevisiae deletion strains, locus YKL068W, hits give low values 1.02 | S. cerevisiae deletion strains, locus YKL085W, strain MDH1 (second series), hits give low values 1.01 | S. cerevisiae deletion strains, locus YKL085W, strain MDH1, hits give low values 1.01 | S. cerevisiae deletion strains, locus YKL160W, strain elf1, hits give low values 0.985 | S. cerevisiae deletion strains, locus YKR001C, strain vps1, hits give low values 1 | S. cerevisiae deletion strains, locus YKR026C, strain gcn3, hits give low values 0.985 | S. cerevisiae deletion strains, locus YKR091W, strain srl3, hits give low values 0.98 | S. cerevisiae deletion strains, locus YLL001W, strain dnm1, hits give low values 0.969 | S. cerevisiae deletion strains, locus YLL026W, hits give low values 0.995 | S. cerevisiae deletion strains, locus YLL041C, strain sdh2, hits give low values 0.999 | S. cerevisiae deletion strains, locus YLR027C, strain aat2, hits give low values 0.998 | S. cerevisiae deletion strains, locus YLR039C, strain RIC1, hits give low values 1.04 | S. cerevisiae deletion strains, locus YLR058C, strain SHM2, hits give low values 1.02 | S. cerevisiae deletion strains, locus YLR102C, strain apc9, hits give low values 1.02 | S. cerevisiae deletion strains, locus YLR113W, strain HOG1, hits give low values 1.03 | S. cerevisiae deletion strains, locus YLR221C, strain rsa3, hits give low values 1 | S. cerevisiae deletion strains, locus YLR258W, strain gsy2, hits give low values 0.993 | S. cerevisiae deletion strains, locus YLR262C, strain YPT6 (second series), hits give low values 0.994 | S. cerevisiae deletion strains, locus YLR262C, strain YPT6, hits give low values 1.01 | S. cerevisiae deletion strains, locus YLR268W, strain sec22, hits give low values 1.02 | S. cerevisiae deletion strains, locus YLR320W, strain mms22, hits give low values 0.995 | S. cerevisiae deletion strains, locus YLR330W, strain CHS5, hits give low values 1.01 | S. cerevisiae deletion strains, locus YLR342W, strain FKS1 (second series), hits give low values 0.999 | S. cerevisiae deletion strains, locus YLR342W, strain FKS1, hits give low values 0.986 | S. cerevisiae deletion strains, locus YLR357W, strain rsc2, hits give low values 0.993 | S. cerevisiae deletion strains, locus YLR370C, strain arc18, hits give low values 0.992 | S. cerevisiae deletion strains, locus YLR371W, strain rom2, hits give low values 1.06 | S. cerevisiae deletion strains, locus YLR384C, strain iki3, hits give low values 0.986 | S. cerevisiae deletion strains, locus YLR418C, strain cdc73, hits give low values 0.975 | S. cerevisiae deletion strains, locus YML016C, strain PPZ1, hits give low values 1.01 | S. cerevisiae deletion strains, locus YML032C, strain rad52, hits give low values 1.03 | S. cerevisiae deletion strains, locus YML120C, strain ndi1, hits give low values 1 | S. cerevisiae deletion strains, locus YML124C, strain tub3, hits give low values 1.02 | S. cerevisiae deletion strains, locus YMR058W, strain fet3, hits give low values 0.997 | S. cerevisiae deletion strains, locus YMR078C, strain ctf18, hits give low values 1.05 | S. cerevisiae deletion strains, locus YMR125W, strain sto1, hits give low values 0.965 | S. cerevisiae deletion strains, locus YMR129W, hits give low values 0.996 | S. cerevisiae deletion strains, locus YMR205C, strain PFK2, hits give low values 0.984 | S. cerevisiae deletion strains, locus YMR223W, strain ubp8, hits give low values 1.04 | S. cerevisiae deletion strains, locus YMR231W, strain pep5, hits give low values 0.981 | S. cerevisiae deletion strains, locus YMR263W, strain SAP30, hits give low values 1.01 | S. cerevisiae deletion strains, locus YMR307W, strain GAS1, hits give low values 1.04 | S. cerevisiae deletion strains, locus YNL067W, strain RPL9B, hits give low values 1.01 | S. cerevisiae deletion strains, locus YNL071W, strain lat1, hits give low values 0.991 | S. cerevisiae deletion strains, locus YNL183C, strain NPR1, hits give low values 1.03 | S. cerevisiae deletion strains, locus YNL209W, strain ssb2, hits give low values 0.996 | S. cerevisiae deletion strains, locus YNL233W, strain BNI4, hits give low values 0.999 | S. cerevisiae deletion strains, locus YNL248C, strain rpa49, hits give low values 1 | S. cerevisiae deletion strains, locus YNL250W, strain rad50, hits give low values 1.02 | S. cerevisiae deletion strains, locus YNL271C, strain bni1, hits give low values 1.02 | S. cerevisiae deletion strains, locus YNL298W, strain CLA4, hits give low values 1.03 | S. cerevisiae deletion strains, locus YNL307C, strain MCK1, hits give low values 1.02 | S. cerevisiae deletion strains, locus YNL322C, strain KRE1 (second series), hits give low values 0.99 | S. cerevisiae deletion strains, locus YNL322C, strain KRE1, hits give low values 1.01 | S. cerevisiae deletion strains, locus YNR049C, strain mso1, hits give low values 0.988 | S. cerevisiae deletion strains, locus YNR052C, strain pop2, hits give low values 1.01 | S. cerevisiae deletion strains, locus YOL006C, strain TOP1, hits give low values 1.04 | S. cerevisiae deletion strains, locus YOL012C, strain htz1 1.26 | S. cerevisiae deletion strains, locus YOL147C, strain pex11, hits give low values 1.02 | S. cerevisiae deletion strains, locus YOR001W, strain rrp6, hits give low values 1.03 | S. cerevisiae deletion strains, locus YOR061W, strain CKA2, hits give low values 1.02 | S. cerevisiae deletion strains, locus YOR069W, strain VPS5, hits give low values 1.01 | S. cerevisiae deletion strains, locus YOR070C, strain gyp1, hits give low values 0.991 | S. cerevisiae deletion strains, locus YOR080W, strain dia2, hits give low values 0.983 | S. cerevisiae deletion strains, locus YOR083W, strain WHI5, hits give low values 0.972 | S. cerevisiae deletion strains, locus YOR106W, strain vam3, hits give low values 0.961 | S. cerevisiae deletion strains, locus YOR136W, strain idh2, hits give low values 1.01 | S. cerevisiae deletion strains, locus YOR144C, strain elg1, hits give low values 1.01 | S. cerevisiae deletion strains, locus YOR184W, strain ser1, hits give low values 1.04 | S. cerevisiae deletion strains, locus YOR231W, strain MKK1, hits give low values 1.06 | S. cerevisiae deletion strains, locus YOR265W, strain rbl2, hits give low values 0.983 | S. cerevisiae deletion strains, locus YOR270C, strain vph1, hits give low values 0.998 | S. cerevisiae deletion strains, locus YOR290C, strain snf2, hits give low values 0.954 | S. cerevisiae deletion strains, locus YOR316C, strain cot1, hits give low values 1.02 | S. cerevisiae deletion strains, locus YPL051W, strain arl3, hits give low values 1 | S. cerevisiae deletion strains, locus YPL078C, strain atp4, hits give low values 0.987 | S. cerevisiae deletion strains, locus YPL106C, strain sse1, hits give low values 0.972 | S. cerevisiae deletion strains, locus YPL240C, strain hsp82, hits give low values 0.989 | S. cerevisiae deletion strains, locus YPL256C, strain CLN2, hits give low values 0.999 | S. cerevisiae deletion strains, locus YPR119W, strain clb2, hits give low values 1.03 | S. cerevisiae deletion strains, locus YPR141C, strain kar3, hits give low values 1.03 | S. cerevisiae deletion strains, locus YPR163C, strain tif3, hits give low values 1.03 | S. cerevisiae deletion strains, locus YPR167C, strain met16, hits give low values 1.02 | S. cerevisiae deletion strains, strain wtn01, hits give low values 1.01 | S. cerevisiae strains, strain wild type, hits give low values 1.01
